Measurements: PubChem BioAssay AID434982 (The Scripps Research Institute Molecular Screening Center, 2010)
The whole screen tested about 15,000 compounds, of which about 60 (0.4%) were called active. No stated cut-off is given here; in the data, active means activation above about 2.2%; inactive means the rest. The full list was thinned out, with actives kept by preference.

Assay: agonists of NOTCH signaling (AID 434982)
Settings: NOTCH signaling luciferase reporter cells, luminescence; at 2.5 µM; active compounds read high

activation, inactive:
Cc1onc(-c2ccccc2Cl)c1NC(=O)N1c2ccc(F)cc2CCC1C (stereo unspecified) -0.44%
COc1ccc2cc(/C(C)=N/OC(=O)Nc3ccccc3)ccc2c1 0.13%
N#Cc1c(-c2ccccc2)c(-c2ccccc2)n[nH]c1=O -0.27%
Cc1cc(C(F)(F)F)nc2c(-c3noc(-c4ccccc4)n3)cnn12 -0.99%
CC1=NOC(=O)/C1=C\c1ccccc1 -0.92%
O=C(O)CC(CC(=O)Nc1cc(C(F)(F)F)ccc1N1CCOCC1)c1ccccc1 (stereo unspecified) -0.05%
CCCCCCCN=C(C)c1ccccc1O -0.3%
O=C(O)/C=C/C(=O)Nc1ccc(NC(=O)c2ccccc2O)cc1 0.22%
Cc1cccc(Cl)c1NC(=S)NCCNC(=O)OC(C)(C)C -0.1%
COc1cc(CC/C(C)=N/O)ccc1O 0.52%
COC(=O)c1ccc(S(=O)(=O)N2CCN(c3ccc([N+](=O)[O-])cn3)CC2)n1C 0.16%
O=C(Cn1c(=Nc2ccc(F)cc2)oc2ccccc2c1=O)c1ccccc1 -0.66%
CCCN(CCC)S(=O)(=O)c1ccc(C(=O)Oc2c(C)cccc2OC)cc1 0.36%
O=C(Nc1ccccc1)N1CCN(c2ncnc3sccc23)CC1 -0.57%
N#C/C(=C\c1cccs1)C(=O)NCCc1c[nH]c2ccccc12 0.42%
O=C(Nn1cnnc1)c1ccc([N+](=O)[O-])cc1 -0.58%
Cc1ccc(Oc2c(C)[nH]c(=S)[nH]c2=O)cc1 -0.61%
Cc1ccc(SCC(=O)Nc2ccc(F)cc2F)cc1 0.31%
CS(=O)(=O)Nc1ccc(/C(N)=N/OC(=O)c2cccs2)cc1 -0.39%
O=C(O)c1ncoc1-c1cccc(Cl)c1 -0.29%
FC(F)(F)c1cc(-c2ccc(Br)cc2)n[nH]1 0.22%
O=C(O)C#Cc1cccc2ccccc12 -0.45%
O=C(/C(=N\N=C\c1ccc2c(c1)OCO2)c1ccccc1)c1ccccc1 -0.24%
CN(NS(=O)(=O)c1ccc(C(F)(F)F)cc1)c1cnn(C)c(=O)c1Cl -0.2%
Cc1[nH]c2c(F)cc(F)cc2c(=O)c1I -0.36%
Oc1ccccc1C=Nc1ccc(F)cc1 -0.14%
Cc1cc(C(=O)NCCNS(=O)(=O)c2ccc(Cl)cc2)c(C)o1 -0.14%
COC(=O)C1=C(NNc2ncc(Cl)cc2C(F)(F)F)CSC1 -0.05%
CCOC(=O)/C(C#N)=C/N=C(N/N=C/c1cccs1)SC -0.19%
CC(C)(C)c1csc(Sc2ccc([N+](=O)[O-])cc2[N+](=O)[O-])n1 -0.69%
CCOc1c(N2CCCCC2)c(=O)c1=O -0.13%
N#CC(C#N)=Cc1cccn1-c1ccc(C(F)(F)F)cc1 -0.29%
COc1cccc(NC(=S)NNC(=S)NC2CC3CCC2C3)c1 (stereo unspecified) -0.54%
O=C(Nc1ccc(OC(F)F)cc1)Nc1coc(-c2ccccc2)c1 -0.11%
CSc1nnc(-c2ccc(C(F)(F)F)cn2)o1 0.03%
COC(=O)c1ccc2snnc2c1 -0.29%
O=C(c1ccc(C#Cc2ccccc2)o1)N1CCCCC1 -0.2%
O=C(O)c1ccccc1N/C=C/[N+](=O)[O-] -0.62%
CNC(=S)Nc1cscc1S(=O)(=O)c1ccc(Cl)cc1 -0.17%
Cc1ccc(S(=O)(=O)N/N=C/c2ccc(O)cc2O)cc1 -0.7%
CC(C)c1ccc(NNS(=O)(=O)c2ccc(Cl)c(Cl)c2)cc1 -0.45%
O=C1c2ccccc2C(=O)N1CNc1ccc(C2CCCCC2)cc1 -0.31%
CCOC(=O)c1sc(SCCS(=O)(=O)c2ccc(Cl)cc2)c(C#N)c1-c1ccccc1 -0.58%
Cc1cc(C)nc(NC(=S)c2ccc(NC(=O)/C=C/C(=O)O)cc2)n1 -0.56%
CN(C)c1ccc(/C=C(\C#N)S(C)(=O)=O)c(Cl)c1 -0.47%
O=S(=O)(NC1Cc2ccccc2C1)c1ccc(-c2csnn2)cc1 -0.03%
O=c1[nH]cc(Br)c(=O)[nH]1 -0.83%
Cc1nc2ccccn2c1C(=O)N/N=C/c1cn(-c2ccccc2)nc1-c1cccs1 -0.2%
CCOC(=O)CCC(=O)OC(C(=O)c1ccccc1)c1ccccc1 (stereo unspecified) -0.16%
N#Cc1cc([N+](=O)[O-])c(N2CCCC2)cc1N1CCCC1 -0.6%
CCOC(=O)C(=CNc1nc(-c2ccc(Cl)cc2)cs1)C(=O)OCC -0.64%
Cc1noc(C)c1C(=O)c1c(C)[nH]n(-c2ccccc2)c1=O 0.14%
N#C/C(=C\C=C\c1ccccc1)c1nc2ccccc2[nH]1 -5.39%
Cc1nc2c(ncn2-c2ccccc2)c(=O)n1NC(=O)CN1CCCC1 -4.07%
Cc1noc(C)c1C(=O)Oc1cccc2cccnc12 0.63%
N#Cc1ccc(-c2csc(COc3ccccc3Cl)n2)cc1 0.49%
CSc1cccc(NC(=O)C(=O)NCCc2ccccn2)c1 -1.05%
O=S(=O)(c1ccc(Cl)cc1)n1nccc1/C=C/c1cccs1 0.05%
CCN=C(NCC)Nc1ccc(Cl)cc1 -0.99%
N/C(Cc1cccs1)=N\OC(=O)c1ccccc1 -0.76%
CC(N)=NCCc1ccncc1 -0.78%
CCOC(=O)C(O)(NC(=O)Nc1ccccc1)C(F)(F)F (stereo unspecified) -0.73%
Cn1c(=O)c2c(ncn2Cc2nnc(-c3ccccc3)o2)n(C)c1=O -0.05%
COCCOc1ccc(NC(=S)N2CCOCC2)cc1 0.32%
O=C(Cc1cc(F)cc(F)c1)n1nccc1-c1cccs1 -0.68%
O=[N+]([O-])c1ccc(CSc2nnc(-c3ccncc3)o2)cc1 0.14%
Nc1nc(C23CC4CC(CC(C4)C2)C3)cs1 -0.6%
Oc1ccccc1C=NCCCN=Cc1ccccc1O -0.99%
S=C1NCN(CCCn2ccnc2)CN1 0.16%
O=C(Cc1cccc2ccccc12)NNC(=O)Nc1ccc(Cl)cc1 -0.03%
COc1cc(C=C(C#N)C#N)cc(OC(C)=O)c1OC(C)=O -0.27%
COC(=O)c1noc(C)c1-c1ccnn1C(=O)c1ccc(Cl)cc1 0.11%
Cn1cc(Br)c(-c2cccc(NC(=O)c3ccccc3Cl)c2)n1 -0.38%
Clc1ccc(C=NCc2cccnc2)c(Cl)c1 -0.28%
Cc1ccc(S(=O)(=O)NNC(=O)CCc2nc(-c3ccc(Cl)cc3)no2)cc1 0.6%
Cc1ccc(/C=c2\sc3nc4ccccc4n3c2=O)o1 -0.36%
CCOC(=O)/C(C#N)=C/NNc1c(C)csc1C(=O)OC 0.05%
COC(OC)c1ccc(C#N)c(SCC(=O)Nc2ccc(C(F)(F)F)cc2)n1 -0.25%
Cc1ncn2cc(-c3ccc(Cl)cc3Cl)[nH]c(=O)c12 -0.34%
CCOC(=O)c1ccc(NC)c(N)c1 -0.75%
CC1CN(c2ccc(NC(=S)NCc3cccs3)cc2)CC(C)O1 (stereo unspecified) -0.73%
Cc1noc(C)c1S(=O)(=O)NCc1cc(F)cc2c1OCOC2 -0.53%
Cc1ccc(CSC(=N)N)cc1 0.1%
CCOC(=O)C(=CNc1ccc2n[nH]nc2c1)C(=O)OCC -0.78%
COc1ccc(CCN=C(C)c2cc(Cl)cc(Cl)c2O)cc1OC -0.13%
COCCCN/C(SCc1c(F)cccc1Cl)=C(\C#N)C(N)=O 0.49%
Fc1ccc(NC(=S)N2CCN=C2Nc2ccc(F)cc2)cc1 -1.11%
CCOC(=O)c1c(C)nn(-c2ncccc2NC(=O)Nc2cccc(Cl)c2Cl)c1C -0.32%
CSc1nsc(SC)c1C(=O)NC(=O)NNc1ccc(F)c(Cl)c1 -0.35%
Cc1nc(-c2nnc(SCC(=O)c3ccc(F)cc3)n2C)cs1 -0.64%
Cc1c(S(=O)(=O)N2CCOCC2)ccc(Cl)c1F -1.27%
NC(=O)C1CCN(CC(O)COc2ccc(Cl)c(Cl)c2)CC1 (stereo unspecified) -0.63%
COC(=O)C(C#N)c1ccc(C(F)(F)F)cc1[N+](=O)[O-] (stereo unspecified) -0.67%
NC(=O)C1CCN(CC(O)CSc2ccc(F)cc2)CC1 (stereo unspecified) -5.86%
O=C(Nc1ccc(Cl)cc1)c1csc(COc2ccc3nonc3c2)n1 -0.05%
N/C(=N\OCc1noc(-c2ccsc2)n1)c1ccc(C(F)(F)F)cc1 -0.33%
COc1cccc(/C=N/NC(=S)Nc2cc(C(F)(F)F)cc(C(F)(F)F)c2)c1O -0.66%
Cn1c(SCC(=O)c2ccc(Cl)cc2)nnc1-c1cnccc1C(F)(F)F -0.25%
N#C/C(=C\c1cccn1S(=O)(=O)c1ccccc1)C(=O)c1ccccc1 0.09%
CC(C)(C)c1cc(C(=O)/C=C2/NC(=O)CS2)no1 0.5%
O=C(Cn1nnc(N2CCOCC2)n1)N/N=C/c1ccc(-c2cccc([N+](=O)[O-])c2)o1 -0.66%
